Test results published in ChEMBL document CHEMBL4808148, “HDAC6 screening dataset using tau-based substrate in an enzymatic assay yields selective inhibitors and activators” (2021).
Screen size: about 5,600 compounds; about 390 (7%) showed an effect of 50% or more. The list comes from a sample in which strong results are over-represented; it also holds similar structures and randomly drawn compounds.

Experiments:
[1] = target: T1, Protein deacetylase HDAC6 (Homo sapiens) (UniProt Q9UBN7); conditions: at 10 µM
T1 sequence (whole entry): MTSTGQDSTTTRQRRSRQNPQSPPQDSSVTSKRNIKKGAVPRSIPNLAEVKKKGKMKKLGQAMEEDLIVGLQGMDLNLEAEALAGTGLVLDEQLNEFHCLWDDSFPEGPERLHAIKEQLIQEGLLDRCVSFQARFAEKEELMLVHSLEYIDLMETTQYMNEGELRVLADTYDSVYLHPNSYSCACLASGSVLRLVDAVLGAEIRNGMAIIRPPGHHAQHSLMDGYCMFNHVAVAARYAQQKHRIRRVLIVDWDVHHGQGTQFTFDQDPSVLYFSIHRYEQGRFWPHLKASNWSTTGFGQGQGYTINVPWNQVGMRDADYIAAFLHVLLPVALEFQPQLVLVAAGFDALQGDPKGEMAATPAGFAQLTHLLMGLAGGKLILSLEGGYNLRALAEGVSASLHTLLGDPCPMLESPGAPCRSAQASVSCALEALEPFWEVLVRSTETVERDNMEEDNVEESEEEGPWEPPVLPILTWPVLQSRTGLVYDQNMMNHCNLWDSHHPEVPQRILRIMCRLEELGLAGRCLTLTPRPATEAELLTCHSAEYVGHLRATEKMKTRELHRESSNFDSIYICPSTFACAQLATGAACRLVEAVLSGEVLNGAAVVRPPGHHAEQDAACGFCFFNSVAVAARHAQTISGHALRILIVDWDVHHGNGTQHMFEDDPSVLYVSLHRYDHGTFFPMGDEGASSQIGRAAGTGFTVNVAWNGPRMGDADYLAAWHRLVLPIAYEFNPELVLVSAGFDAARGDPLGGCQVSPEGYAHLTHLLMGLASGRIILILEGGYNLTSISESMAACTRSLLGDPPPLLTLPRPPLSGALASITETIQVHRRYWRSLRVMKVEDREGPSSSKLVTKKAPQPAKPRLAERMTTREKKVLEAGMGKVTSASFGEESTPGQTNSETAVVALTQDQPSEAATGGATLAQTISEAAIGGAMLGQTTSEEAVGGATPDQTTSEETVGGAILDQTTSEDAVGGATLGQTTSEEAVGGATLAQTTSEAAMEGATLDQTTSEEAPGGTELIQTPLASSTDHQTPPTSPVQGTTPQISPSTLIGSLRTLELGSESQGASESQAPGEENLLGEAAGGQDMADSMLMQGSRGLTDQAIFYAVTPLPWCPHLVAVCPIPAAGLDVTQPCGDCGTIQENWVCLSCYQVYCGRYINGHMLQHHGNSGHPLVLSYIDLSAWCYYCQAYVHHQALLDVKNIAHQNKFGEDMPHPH

[2] = target: Protein deacetylase HDAC6 (Homo sapiens) (UniProt Q9UBN7); conditions: at 10 µM; remark: listed apart in the source

| Compound | inhibition [1] [%] | inhibition [2] [%] |
| --- | --- | --- |
| CC(C)(C)NC(=O)[C@@H]1CN(Cc2cccnc2)CCN1C[C@@H](O)C[C@@H](Cc1ccccc1)C(=O)N[C@H]1c2ccccc2C[C@H]1O | 1.38 | – |
| CC(C)(CCCCCCCCCCC(C)(C)CC(=O)O)CC(=O)O | -0.28 | – |
| Nc1nc2c(ccc3ccccc32)s1 | 67.3 | – |
| c1ccc2c(Oc3nc(Nc4ccc(N5CCOCC5)cc4)c4ncn(C5CCCCC5)c4n3)cccc2c1 | 2.11 | – |
| C[C@@H](c1nc(-c2ccc(C#N)cc2)cs1)[C@](O)(Cn1cncn1)c1cc(F)ccc1F | 13.7 | – |
| COc1ccc2nc(NC(=O)Nc3ccccc3)sc2c1 | 109 | – |
| O=C(c1ccc(F)cc1)C1CCN(CCn2c(=S)[nH]c3ccccc3c2=O)CC1 | 13.2 | – |
| C[C@@H]1O[C@@H](Oc2c(-c3cc(O)c(O)c(O)c3)oc3cc(O)cc(O)c3c2=O)[C@H](O)[C@H](O)[C@H]1O | -6.79 | – |
| AUROTHIOGLUCOSE, CHEMBL1697725 | – | 8.56 |
| O=C(Nc1ccc(N2CCC(C(=O)N3CCOCC3)CC2)cc1)c1cnc(Oc2ccccc2)nc1 | 3.27 | – |
| O=c1oc2cc(O)ccc2s1 | 15.3 | – |
| COc1ccc2c(C(=S)N(C)CC(=O)O)cccc2c1C(F)(F)F | 8.32 | – |
| COc1cc(C[C@@H](CO)[C@H](CO)Cc2ccc(O)c(OC)c2)ccc1O | 21.1 | – |
| CS(=O)(=O)Nc1ccc([N+](=O)[O-])cc1Oc1ccccc1 | 1.72 | – |
| C=C[C@@](C)(/C=C/c1ccc(O)cc1)CCC=C(C)C | 38.3 | – |
| CC(C)C[C@@H](C(=O)N[C@H](C(=O)OC1CCCC1)c1ccccc1)[C@H](O)C(=O)NO | -7.78 | – |
| C[C@H]1CC[C@@]2(OC1)O[C@H]1C[C@H]3[C@@H]4CC[C@@H]5C[C@@H](O)CC[C@]5(C)[C@H]4CC[C@]3(C)[C@H]1[C@@H]2C | 5.04 | – |
| CCCCCCC[N+](CC)(CC)CCCCc1ccc(Cl)cc1 | 11 | – |
| NC1(c2ccc(-c3nc4ccn5c(=O)[nH]nc5c4cc3-c3ccccc3)cc2)CCC1 | 12.5 | – |
| CNC(=O)c1ccccc1Sc1ccc2c(/C=C/c3ccccn3)n[nH]c2c1 | 105 | – |
| COc1cc(NC(=O)c2ccc(-c3ccc(Cl)cc3)o2)cc(OC)c1 | 1.11 | – |

| Compound | inhibition [1] [%] | inhibition [2] [%] |
| --- | --- | --- |
| CC1(C)CCC(C)(C)c2cc(NC(=O)c3ccc(C(=O)O)cc3)ccc21 | 17.1 | – |
| O=C(NCc1ccc2c(c1)OCO2)c1c(Cl)cccc1Cl | 76.1 | – |
| N#C/C(=C\c1ccc(O)c(O)c1)C(=O)OCCc1cccs1 | 40.4 | – |
| O=c1c(O)c(-c2cc(O)c(O)c(O)c2)oc2cc(O)cc(O)c12 | 100 | – |
| Nc1nc2ccc(OC(F)(F)F)cc2s1 | 72.9 | – |
| Cc1sc(N)c(C(=O)c2cccc(C(F)(F)F)c2)c1C | 17.1 | – |
| CCN1C(=O)NC(c2ccccc2)C1=O (configuration not stated) | 22.6 | – |
| Nc1nc(-c2nn(Cc3ccccc3F)c3ncccc23)ncc1C1CC1 | 34.9 | – |
| Cc1ccc(-n2nc(C(C)(C)C)cc2NC(=O)Nc2ccc(OCCN3CCOCC3)c3ccccc23)cc1 | 71.1 | – |
| O=S(=O)(N[C@H]1CC[C@@](c2cc(F)ccc2F)(S(=O)(=O)c2ccc(Cl)cc2)CC1)C(F)(F)F | 19.5 | – |
| CC(C)C(=O)OC[C@@]1(N=[N+]=[N-])O[C@@H](n2ccc(N)nc2=O)[C@H](OC(=O)C(C)C)[C@@H]1OC(=O)C(C)C | 10.6 | – |
| CC(C)=CCC[C@](C)(O)[C@@H]1CC=C(C)CC1 | 18.6 | – |
| O=C1c2ccccc2-n2c1nc1ccccc1c2=O | 104 | – |
| Cc1ccc([N+](=O)[O-])cc1S(=O)(=O)N(C)C | 6.18 | – |
| C[C@H]1[C@H](C)CC[C@]2(C(=O)O)CC[C@]3(C)C(=CC[C@@H]4[C@@]5(C)C[C@@H](O)[C@H](O)C(C)(C)[C@@H]5CC[C@]43C)[C@H]12 | -2.75 | – |
| c1ccc(-c2n[nH]cc2-c2ccnc3ccccc23)nc1 | -5.98 | – |
| O=c1oc2ccccc2c(O)c1Cc1c(O)c2ccccc2oc1=O | -8.39 | – |
| CC(C)[C@@H](C)/C=C/[C@@H](C)[C@H]1CC[C@H]2/C(=C/C=C3\C[C@@H](O)CC[C@@H]3C)CCC[C@]12C | 11.8 | – |
| Cc1csc2c(N[C@@H](C)CN3CCN(S(=O)(=O)c4ccc(Cl)c(Cl)c4)CC3)ncnc12 | 7.29 | – |
| COc1cc(OC)cc(C(=O)NNC(=O)Nc2cccc3ccccc23)c1 | 9.39 | – |
| COC1=C(OC)C(=O)C(C/C=C(\C)CC/C=C(\C)CC/C=C(\C)CC/C=C(\C)CC/C=C(\C)CC/C=C(\C)CC/C=C(\C)CC/C=C(\C)CC/C=C(\C)CCC=C(C)C)=C(C)C1=O | 4.15 | – |

| Compound | inhibition [1] [%] | inhibition [2] [%] |
| --- | --- | --- |
| CCCCC1=NC2(CCCC2)C(=O)N1Cc1ccc(-c2ccccc2-c2nnn[nH]2)cc1 | -8.81 | – |
| O=C(Nc1ccc2[nH]ccc2c1)c1ccccc1 | 89.7 | – |
| C[C@H](N)[C@H](O)c1cccc(O)c1 | 1.85 | – |
| O=C(N[C@@H](Cc1c[nH]c2ccccc12)C(=O)O)c1ccc(Cl)cc1 | 21.4 | – |
| O=C(Nc1ccccc1)N1CCC(Cc2cnc3ccccc3c2)CC1 | 27.7 | – |
| CC(=O)N[C@@H](CSC/C=C(\C)CC/C=C(\C)CCC=C(C)C)C(=O)O | 19.5 | – |
| Clc1ccc2nsnc2c1NC1=NCCN1 | -9.25 | – |
| N=C(N)NCCCC(NC(=O)C1CCCN1C(=O)C1CSSCCC(=O)NC(Cc2ccc(O)cc2)C(=O)NC(Cc2ccccc2)C(=O)NC(CCC(N)=O)C(=O)NC(CC(N)=O)C(=O)N1)C(=O)NCC(N)=O (configuration not stated) | 12.1 | – |
| CCOC(=O)COc1ccc2c(c1)C[C@@H](NC[C@H](O)c1cccc(Cl)c1)CC2 | 16.8 | – |
| O=c1[nH]c2ccccc2n1CCCN1CCN(C(c2ccccc2)c2ccccc2)CC1 | -9.27 | – |
| Nc1nc(Nc2ccc(S(N)(=O)=O)cc2)nn1C(=O)c1c(F)cccc1F | 38.5 | – |
| COc1ccc(CNC(=O)c2cc(-c3cncc(C)c3)ncc2-c2nccs2)nc1OC | 8.47 | – |
| C[C@H](NCc1ccc(OCc2cccc(F)c2)cc1)C(N)=O | 83.6 | – |
| CN([C@@H](Cc1ccc(OS(=O)(=O)c2cccc3cnccc23)cc1)C(=O)N1CCN(c2ccccc2)CC1)S(=O)(=O)c1cccc2cnccc12 | -4.11 | – |
| CNc1ncc2cc(-c3cc(NC(=O)NCCC(C)(C)C)c(F)cc3C)c(C)nc2n1 | 12.4 | – |
| Cn1c(-c2ccccc2)nnc1S(C)(=O)=O | 36 | – |
| CC(=O)OCC(=O)NCCCOc1cccc(CN2CCCCC2)c1 | 14.5 | – |
| CCCn1c(=O)c2[nH]c(-c3cnn(Cc4cccc(C(F)(F)F)c4)c3)nc2n(CC)c1=O | 101 | – |
| CC(C)C[C@@H](C(=O)N[C@@H](Cc1ccc(OCc2ccccc2)cc1)C(=O)NC(C)(C)C)N(C)Cc1ccc(C(C)(C)C)cc1 | 10.7 | – |
| CCOc1ccc(-n2c(C(C)N(Cc3cccnc3)C(=O)Cc3ccc(F)c(C(F)(F)F)c3)nc3ncccc3c2=O)cc1 (racemic) | -3.08 | – |
